The record followed here is PubChem BioAssay (EPA / NIEHS).

The source made the active and inactive calls. How the source made its calls, unless noted: active means hit-call score of the fitted dose curve at least 0.9, where 1 is the maximum; inactive means score below 0.9.

Read-out in assay [1]: Protein phosphatase 2A (PPP2R4), PTPA (gene 5524)
The assay is described as follows: LTEA_HepaRG_PPP2R4: Life Technologies and Expression Analysis (LTEA) Assay for Protein phosphatase 2A (PPP2R4) using HepaRG (AID 2283522). The conditions noted are these: mRNA level, 48 h; actives raise or lower the signal. The gist of the method:
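HepaRG, 48 h exposure, 8-pt half-log series from 100 uM, 0.5% DMSO vehicle, duplicates. Readout: PPP2R4 mRNA, Fluidigm qRT-PCR, housekeeping-normalized. Bidirectional curve fit vs DMSO baseline.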

Read-out in assay [2]: Phosphatase and tensin (PTEN), PTEN (gene 5728)
Description: LTEA_HepaRG_PTEN: Life Technologies and Expression Analysis (LTEA) Assay for Phosphatase and tensin (PTEN) using HepaRG (AID 2283523). Conditions: mRNA level, 48 h; actives raise or lower the signal. Put shortly:
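Expression of PTEN is quantified in the human liver line HepaRG following two days of dosing (top concentration 100 uM, half-log dilutions, 0.5% DMSO). Values derive from bidirectional curve fitting relative to DMSO controls.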

Read-out in assay [3]: solute carrier (SLC22A1), SLC22A1 (gene 6580)
Description: LTEA_HepaRG_SLC22A1: Life Technologies and Expression Analysis (LTEA) Assay for solute carrier (SLC22A1) using HepaRG (AID 2283524). The conditions noted are these: mRNA level, 48 h; actives raise or lower the signal. The gist of the method: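 Transcript induction or suppression of SLC22A1 in human HepaRG cultures is scored after 48 h chemical treatment, with DMSO (0.5%) as baseline for bidirectional fitting. Concentrations span eight half-log points topping at 100 uM.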

Read-out in assay [4]: Pyruvate Dehydrogenase Kinase 4 (PDK4), PDK4 (gene 5166)
The assay is described as follows: LTEA_HepaRG_PDK4: Life Technologies and Expression Analysis (LTEA) Assay for Pyruvate Dehydrogenase Kinase 4 (PDK4) using HepaRG (AID 2283525). Conditions: mRNA level, 48 h; actives raise or lower the signal. The gist of the method:
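Eight-point, half-log concentration series (max 100 uM, 0.5% DMSO) applied to differentiated HepaRG cells for 48 h in duplicate. Endpoint: PDK4 mRNA induction or repression by qRT-PCR against DMSO baseline.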

Read-out in assay [5]: NAD(P)H dehydrogenase [quinone] 1 (NQO1), NQO1 (gene 1728)
The assay is described as follows: LTEA_HepaRG_NQO1: Life Technologies and Expression Analysis (LTEA) Assay for NAD(P)H dehydrogenase [quinone] 1 (NQO1) using HepaRG (AID 2283526). Conditions: mRNA level, 48 h; actives raise or lower the signal. The gist of the method:
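qRT-PCR read-out (Fluidigm TaqMan), normalized to three housekeeping genes, after 48 h chemical exposure of HepaRG cells. Concentrations: eight points, top 100 uM, half-log steps, 0.5% DMSO vehicle. Gain or loss of signal fitted relative to DMSO.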

Read-out in assay [6]: Nuclear factor erythroid 2-related factor 2 (Homo sapiens) (UniProt Q16236)
Description: LTEA_HepaRG_NFE2L2: Life Technologies and Expression Analysis (LTEA) Assay for Nuclear factor erythroid 2-related factor 2 (NFE2L2) Transcription Factor using HepaRG (AID 2283527). Conditions: mRNA level, 48 h; actives raise or lower the signal. The gist of the method: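 Human liver HepaRG line treated in duplicate for 48 h with an eight-point series topping at 100 uM. Gene expression of NFE2L2 by qRT-PCR, bidirectionally fitted against the vehicle control.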

Read-out in assay [7]: succinate dehydrogenase complex iron sulfur subunit B (SDHB), SDHB (gene 6390)
The assay is described as follows: LTEA_HepaRG_SDHB: Life Technologies and Expression Analysis (LTEA) Assay for succinate dehydrogenase complex iron sulfur subunit B (SDHB) using HepaRG (AID 2283528). Conditions: mRNA level, 48 h; actives raise or lower the signal. Put shortly:
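HepaRG, 48 h exposure, 8-pt half-log series from 100 uM in 0.5% DMSO, duplicates. Readout: SDHB mRNA by Fluidigm qRT-PCR vs housekeeping genes; bidirectional fit relative to DMSO.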

Read-out in assay [8]: Signal transducer and activator of transcription 3 (Homo sapiens) (UniProt P40763)
The assay is described as follows: LTEA_HepaRG_STAT3: Life Technologies and Expression Analysis (LTEA) Assay for Signal transducer and activator of transcription (STAT3) using HepaRG (AID 2283529). Conditions: mRNA level, 48 h; actives raise or lower the signal. The gist of the method: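 In this transcriptional endpoint, HepaRG cultures receive test chemicals at up to 100 uM for 48 h, tested in duplicate. STAT3 mRNA is normalized to ACTB, GAPDH and POLR2A.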

Read-out in assay [9]: solute carrier (SLCO1B1), SLCO1B1 (gene 10599)
Description: LTEA_HepaRG_SLCO1B1: Life Technologies and Expression Analysis (LTEA) Assay for solute carrier (SLCO1B1) using HepaRG (AID 2283530). Conditions: mRNA level, 48 h; actives raise or lower the signal. Put shortly: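 SLCO1B1 transcript levels were quantified by TaqMan qRT-PCR using three housekeeping genes for normalization. This followed 48 h chemical exposure (100 uM top, half-log, 8 points, 0.5% DMSO) of HepaRG liver cells, with gain or loss fitted relative to DMSO.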

Read-out in assay [10]: sulfotransferase 2A1 (SULT2A1), SULT2A1 (gene 6822)
Description: LTEA_HepaRG_SULT2A1: Life Technologies and Expression Analysis (LTEA) Assay for sulfotransferase 2A1 (SULT2A1) using HepaRG (AID 2283531). Conditions: mRNA level, 48 h; actives raise or lower the signal. The gist of the method: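 Expression change of SULT2A1, by qRT-PCR with three housekeeping-gene normalization, was scored bidirectionally versus DMSO. Cells: differentiated HepaRG, dosed in duplicate for 48 h across 8 points, highest 100 µM, half-log dilution, 0.5% DMSO.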

Read-out in assay [11]: Transforming Growth Factor (TGFA), TGFA (gene 7039)
The assay is described as follows: LTEA_HepaRG_TGFA: Life Technologies and Expression Analysis (LTEA) Assay for Transforming Growth Factor (TGFA) using HepaRG (AID 2283532). Conditions: mRNA level, 48 h; actives raise or lower the signal. The gist of the method:
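Gene expression of TGFA was quantified by qRT-PCR after human HepaRG cells were treated for 48 h with test chemicals (eight concentrations, highest 100 uM, 0.5% DMSO). Activity in either direction was fitted relative to DMSO.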

Read-out in assay [12]: Transforming Growth Factor (TGFB1), TGFB1 (gene 7040)
The assay is described as follows: LTEA_HepaRG_TGFB1: Life Technologies and Expression Analysis (LTEA) Assay for Transforming Growth Factor (TGFB1) Transporter using HepaRG (AID 2283533). Conditions: mRNA level, 48 h; actives raise or lower the signal. Put shortly: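 TGFB1 transcript measured by qRT-PCR with normalisation to three housekeeping genes (ACTB, GAPDH, POLR2A); human HepaRG line treated in duplicate for 48 hr with an 8-point series topping at 100 uM, 0.5% DMSO vehicle, bidirectionally fitted.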

Read-out in a further assay: TIMP1, TIMP1 (gene 7076)
Description: LTEA_HepaRG_TIMP1: Life Technologies and Expression Analysis (LTEA) Assay for TIMP1 using HepaRG (AID 2283534). Conditions: mRNA level, 48 h; actives raise or lower the signal. The gist of the method: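 Bidirectional change in TIMP1 transcript versus 0.5% DMSO, measured by TaqMan qRT-PCR with three housekeeping genes for normalization. HepaRG human liver cells dosed 48 h in duplicate, top concentration 100 uM with half-log dilutions.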

Read-out in assay [13]: Tumor necrosis factor receptor 1 (TNFRSF1A), TNFRSF1A (gene 7132)
The assay is described as follows: LTEA_HepaRG_TNFRSF1A: Life Technologies and Expression Analysis (LTEA) Assay for Tumor necrosis factor receptor 1 (TNFRSF1A) using HepaRG (AID 2283535). The conditions noted are these: mRNA level, 48 h; actives raise or lower the signal. Put shortly:
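mRNA measured by qRT-PCR (TaqMan, Fluidigm arrays) against ACTB/GAPDH/POLR2A housekeepers after 48 h chemical exposure of HepaRG cells. Top concentration 100 uM, half-log 8-point series, duplicates; vehicle 0.5% DMSO, both fit directions.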

Read-out in assay [14]: Thyroid Hormone Responsive (THRSP), THRSP (gene 7069)
Description: LTEA_HepaRG_THRSP: Life Technologies and Expression Analysis (LTEA) Assay for Thyroid Hormone Responsive (THRSP) using HepaRG (AID 2283536). Conditions: mRNA level, 48 h; actives raise or lower the signal. The gist of the method: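 Cell model: human HepaRG, approx. 100,000 cells/well, 0.5% DMSO vehicle. Exposure lasts 48 h; phenobarbital 1 mM serves as induction positive control. Gene expression is measured by qRT-PCR against three endogenous control genes.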

Read-out in assay [15]: UDP glucuronosyltransferase (UGT1A1), UGT1A1 (gene 54658)
The assay is described as follows: LTEA_HepaRG_UGT1A1: Life Technologies and Expression Analysis (LTEA) Assay for UDP glucuronosyltransferase (UGT1A1) using HepaRG (AID 2283538). The conditions noted are these: mRNA level, 48 h; actives raise or lower the signal. The gist of the method: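 HepaRG, 48 h chemical exposure (top 100 uM, half-log 8-pt, 0.5% DMSO vehicle), duplicate wells; qRT-PCR (TaqMan, Fluidigm array) for UGT1A1 mRNA, housekeeping-normalized; bidirectional curve fit vs DMSO baseline.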

Read-out in assay [16]: UDP glucuronosyltransferase (UGT1A6), UGT1A6 (gene 54578)
The assay is described as follows: LTEA_HepaRG_UGT1A6: Life Technologies and Expression Analysis (LTEA) Assay for UDP glucuronosyltransferase (UGT1A6) using HepaRG (AID 2283539). Conditions: mRNA level, 48 h; actives raise or lower the signal. Put shortly: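 Expression was quantified by TaqMan qRT-PCR on Fluidigm arrays with ACTB/GAPDH/POLR2A normalization and bidirectional fitting against 0.5% DMSO. HepaRG cells (~100,000/well) were treated in duplicate for 48 h at eight half-log concentrations up to 100 uM in serum-free induction medium.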

Read-out in assay [17]: X-box binding protein 1 (XBP1), XBP1 (gene 7494)
Description: LTEA_HepaRG_XBP1: Life Technologies and Expression Analysis (LTEA) Assay for X-box binding protein 1 (XBP1) using HepaRG (AID 2283540). The conditions noted are these: mRNA level, 48 h; actives raise or lower the signal. Put shortly: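 XBP1 transcript by qRT-PCR (housekeeping-normalized: ACTB, GAPDH, POLR2A) after 48 h chemical treatment of HepaRG cells, 8-point half-log series topping at 100 uM, vehicle 0.5% DMSO. Gain and loss of signal fitted relative to DMSO.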

A short description of assay [18]: LTEA_HepaRG_LDH_cytotoxicity: Cytotoxicity Assessment in the Life Technologies and Expression Analysis (LTEA) Assay (AID 2283563; active means hit-call score of the fitted dose curve at least 0.9, where 1 is the maximum). Put shortly:
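LDH release into culture medium read after 48 h chemical treatment of HepaRG cells. Duplicate wells, eight-point half-log series topping at 100 uM, 0.5% DMSO vehicle and baseline.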

Nuclear factor erythroid 2-related factor 2 (Homo sapiens), sequence (Q16236 whole entry, looked up): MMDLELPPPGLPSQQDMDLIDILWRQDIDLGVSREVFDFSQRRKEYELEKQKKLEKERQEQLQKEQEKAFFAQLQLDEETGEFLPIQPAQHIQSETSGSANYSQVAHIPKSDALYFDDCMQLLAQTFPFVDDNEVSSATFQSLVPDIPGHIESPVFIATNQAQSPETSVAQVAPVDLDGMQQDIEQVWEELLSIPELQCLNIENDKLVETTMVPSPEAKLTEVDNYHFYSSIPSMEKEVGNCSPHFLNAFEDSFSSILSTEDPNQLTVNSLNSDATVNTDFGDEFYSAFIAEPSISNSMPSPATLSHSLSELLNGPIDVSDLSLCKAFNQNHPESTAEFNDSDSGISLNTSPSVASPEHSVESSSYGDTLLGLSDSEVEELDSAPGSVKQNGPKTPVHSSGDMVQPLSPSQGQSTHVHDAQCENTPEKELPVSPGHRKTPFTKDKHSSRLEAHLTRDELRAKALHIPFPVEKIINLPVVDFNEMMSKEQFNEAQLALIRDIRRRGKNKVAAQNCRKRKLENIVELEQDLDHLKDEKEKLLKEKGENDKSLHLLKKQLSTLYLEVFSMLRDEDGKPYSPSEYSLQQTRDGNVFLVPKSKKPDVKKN
Signal transducer and activator of transcription 3 (Homo sapiens), sequence (P40763 whole entry, looked up): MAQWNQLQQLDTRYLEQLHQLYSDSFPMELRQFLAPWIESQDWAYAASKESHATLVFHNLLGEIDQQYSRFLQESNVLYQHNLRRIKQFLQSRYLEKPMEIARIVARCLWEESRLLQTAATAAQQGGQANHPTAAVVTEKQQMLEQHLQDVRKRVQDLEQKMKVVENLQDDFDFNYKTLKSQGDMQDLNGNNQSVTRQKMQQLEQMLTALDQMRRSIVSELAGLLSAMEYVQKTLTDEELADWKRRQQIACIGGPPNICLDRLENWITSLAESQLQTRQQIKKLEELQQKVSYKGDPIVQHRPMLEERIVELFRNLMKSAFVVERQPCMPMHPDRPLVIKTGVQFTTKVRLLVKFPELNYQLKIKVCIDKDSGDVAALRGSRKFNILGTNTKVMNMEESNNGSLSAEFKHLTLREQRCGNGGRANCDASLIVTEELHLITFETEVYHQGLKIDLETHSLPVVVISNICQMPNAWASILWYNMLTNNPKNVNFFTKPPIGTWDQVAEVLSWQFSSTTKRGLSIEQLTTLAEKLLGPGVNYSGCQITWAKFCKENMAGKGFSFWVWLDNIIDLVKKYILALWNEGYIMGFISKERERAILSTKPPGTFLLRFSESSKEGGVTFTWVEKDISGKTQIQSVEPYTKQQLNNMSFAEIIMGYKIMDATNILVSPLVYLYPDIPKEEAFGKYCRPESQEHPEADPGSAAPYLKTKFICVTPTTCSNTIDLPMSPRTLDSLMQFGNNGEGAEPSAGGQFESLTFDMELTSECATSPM

With `CCC(CC)Nc1c([N+](=O)[O-])cc(C)c(C)c1[N+](=O)[O-]`, the outcome in [1], in assay [2], in [3], in assay [4], in assay [5] and in assay [6] was inactive. Besides, the outcome is “inactive” in [7]; “inactive” in assay [8]; “inactive” in [10]; “inactive” in assay [11]; “inactive” in assay [12]; “inactive” with TIMP1, TIMP1 (gene 7076). Moreover, the compound was called inactive in [13], in assay [16], in assay [17] and in assay [18]. Further, the concentration at half-maximal activity (AC50) in [9] is 50 µM (active); in assay [14] it was 36.7 µM (active); in assay [15], 28.2 µM (active).
Regarding `COP(=O)(OC)C(O)C(Cl)(Cl)Cl` (stereo unspecified), the result in assay [1], in [2], in [3], in [4], in assay [5] and in [6] was inactive. For the same compound, the compound was called inactive in [7], in assay [8], in assay [9], in assay [10], in assay [11] and in [12]. Further, the compound was classed as inactive in assay [14], in assay [17] and in assay [18]. For the same compound, the AC50 with TIMP1, TIMP1 (gene 7076) is 0.0702 µM (active); in [13], 0.109 µM (active); in assay [15], 0.0534 µM (active); in assay [16], 0.103 µM (active).
Regarding `COc1ccc(C(=CC(=O)N2CCOCC2)c2ccc(Cl)cc2)cc1OC`, the call in [1], in [2], in assay [3], in assay [4], in assay [5] and in [6] was inactive. For the same compound, the compound was classed as inactive in assay [7], in [8], in [9], in [10], in assay [11] and in [12]. In addition, the outcome is “inactive” with TIMP1, TIMP1 (gene 7076); “inactive” in assay [13]; “inactive” in assay [16]; “inactive” in assay [17]; “inactive” in assay [18]. The figures for the concentration at half-maximal activity (AC50) in [14] and in [15] were 63.8 µM (active) and 11.1 µM (active), respectively.
In the case of `CNC(=O)ON=C(SC)C(=O)N(C)C`, the result in [1], in assay [2], in assay [3], in assay [4], in assay [5] and in [6] was inactive. Moreover, the compound was classed as inactive in [7], in assay [8], in assay [9], in assay [10], in assay [11] and in assay [12]. For the same compound, the outcome in the assay with TIMP1, TIMP1 (gene 7076) is “inactive”; in assay [13], “inactive”; in [14], “inactive”; in assay [15] it was “inactive”; in assay [16], “inactive”; in assay [17] it was “inactive”. Moreover, in assay [18], the compound was called inactive.
